Data taken from PubChem BioAssay AID1259349 (Broad Institute, 2017).
Hit rate of the full screen: of about 17,000 compounds, about 1,100 (6.5%) were called active.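 Rule for the calls: active = z-score of -3 or lower, meaning strong loss of probe binding signal; inactive = the rest.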 What follows is part of a selection rich in actives, with near analogues and random picks from the rest.

What follows are compounds tested against Insulin-degrading enzyme (Homo sapiens) (UniProt P14735) (assay: exo-site inhibitors of human IDE, primary screen, biochemical, fluorescence anisotropy, probe displacement (AID 1259349;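 note: His-tagged human IDE residues 42-1019 made in E. coli with 30 nM FL-6b probe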)). Settings: purified IDE, FL-6b probe fluorescence polarization; at 20 µM; hits give low values.
Insulin-degrading enzyme (Homo sapiens), sequence (P14735 42-1019 limits assumed): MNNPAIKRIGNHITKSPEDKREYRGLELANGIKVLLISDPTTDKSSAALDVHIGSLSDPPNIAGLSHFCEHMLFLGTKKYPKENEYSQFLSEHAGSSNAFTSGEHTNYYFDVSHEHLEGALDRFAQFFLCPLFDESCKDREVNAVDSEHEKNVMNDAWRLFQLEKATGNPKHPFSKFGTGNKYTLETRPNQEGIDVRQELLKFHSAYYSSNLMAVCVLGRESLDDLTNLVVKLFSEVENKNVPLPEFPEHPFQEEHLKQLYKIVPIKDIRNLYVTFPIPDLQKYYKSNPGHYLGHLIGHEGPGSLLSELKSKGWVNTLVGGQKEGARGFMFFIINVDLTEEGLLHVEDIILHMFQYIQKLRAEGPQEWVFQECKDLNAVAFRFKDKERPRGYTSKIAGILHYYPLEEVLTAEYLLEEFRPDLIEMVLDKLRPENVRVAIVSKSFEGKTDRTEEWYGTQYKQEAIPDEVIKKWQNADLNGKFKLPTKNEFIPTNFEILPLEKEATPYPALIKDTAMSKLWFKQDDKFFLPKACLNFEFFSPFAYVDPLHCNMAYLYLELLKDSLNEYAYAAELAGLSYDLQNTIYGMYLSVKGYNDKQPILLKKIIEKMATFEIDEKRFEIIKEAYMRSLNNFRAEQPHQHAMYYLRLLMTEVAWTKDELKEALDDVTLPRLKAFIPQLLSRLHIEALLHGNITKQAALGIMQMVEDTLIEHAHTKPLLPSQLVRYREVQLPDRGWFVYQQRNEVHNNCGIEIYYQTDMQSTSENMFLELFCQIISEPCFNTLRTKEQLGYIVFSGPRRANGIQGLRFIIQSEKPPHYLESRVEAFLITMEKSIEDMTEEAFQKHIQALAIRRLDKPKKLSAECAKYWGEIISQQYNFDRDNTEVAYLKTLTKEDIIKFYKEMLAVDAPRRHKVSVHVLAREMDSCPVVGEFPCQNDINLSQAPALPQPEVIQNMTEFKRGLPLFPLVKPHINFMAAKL

z-score, active:
Cc1cccc(-c2ccc([C@H]3[C@@H](CO)N4CCCCN(Cc5cncnc5)C[C@H]34)cc2)c1 -5.22
O=C(C1CCOCC1)N1CC(=O)N2[C@H](CO)[C@H](c3ccc(C#Cc4cccc(F)c4)cc3)[C@H]2C1 -19.3
COc1cccc(-c2ccc([C@H]3[C@H]4CN(C(=O)NC(C)C)CC(=O)N4[C@H]3CO)cc2)c1 -10.1
O=C(c1ccccn1)N1CC2(C1)[C@@H](c1ccccc1)[C@@H](CO)N2C(=O)C1CCCCC1 -4.56
COc1ccc(-c2ccc([C@@H]3[C@@H](CO)N4CCCCN(C(=O)NC(C)C)C[C@H]34)cc2)cc1 -4.12
O=C(C1CCC1)N1CC(=O)N2[C@@H](CO)[C@@H](c3ccc(C#Cc4cccc(F)c4)cc3)[C@@H]2C1 -4.35
COc1ccccc1C#Cc1ccc([C@@H]2[C@H](CO)N3CCCCN(CCC(F)(F)F)C[C@@H]23)cc1 -8.07
CCCNC(=O)N1CC(=O)N2[C@H](C1)[C@@H](c1ccc(C#Cc3ccccc3)cc1)[C@@H]2CO -4.24
Cc1cccc(-c2ccc([C@@H]3[C@H](CO)N4CCCCN(C(=O)c5ccc6c(c5)OCO6)C[C@@H]34)cc2)c1 -4.42
O=C(C1CC1)N1CC(=O)N2[C@H](CO)[C@@H](c3ccc(-c4ccccc4F)cc3)[C@@H]2C1 -6.21
COc1ccccc1NC(=O)N1[C@@H]2CNC[C@H]1C2c1ccc(-c2ccccc2C)cc1 (some centres not stated) -4.4
COc1cccc(-c2ccc([C@@H]3[C@@H](CO)N4C(=O)CN(C(=O)C5CCCCC5)C[C@H]34)cc2)c1 -3.69
Cc1cccc(-c2ccc([C@@H]3[C@H]4CN(C(=O)c5ccccc5)CC(=O)N4[C@H]3CO)cc2)c1 -8.7

z-score, inactive:
COc1cccc(C#Cc2ccc([C@H]3[C@@H](CO)N(C(=O)c4ccccn4)[C@H]3C#N)cc2)c1 0.995
COCC(=O)N1CC(=O)N2[C@H](CO)[C@@H](c3ccc(-c4ccccc4F)cc3)[C@H]2C1 -0.201
CC(C)CC#Cc1ccc([C@H]2[C@@H](CO)N3C(=O)CN(C(=O)CN4CCOCC4)C[C@H]23)cc1 2.46
CN(C)CC#Cc1ccc([C@H]2[C@H](CO)N3CCCCN(CC4CC4)C[C@@H]23)cc1 3
N#C[C@H]1[C@H](c2ccc(C#Cc3ccc(F)cc3)cc2)[C@@H](CO)N1C(=O)C1CCCC1 6.39
CO[C@H]1CN(C)C(=O)c2cc(NC(=O)C3CC3)ccc2OC[C@@H](C)N(Cc2cc(F)ccc2F)C[C@H]1C -1.43
CCS(=O)(=O)N1[C@H](C#N)[C@H](c2ccc(-c3cccc(F)c3)cc2)[C@@H]1CO 0.519
O=C(c1cccnc1)N1CC(=O)N2[C@H](CO)[C@@H](c3ccc(-c4ccc(F)cc4)cc3)[C@@H]2C1 -1.03
O=C1C[C@@H](c2ccccc2)C(=O)N[C@H](c2ccc(F)cc2)C/C=C\CCN1 1
Cc1ccccc1S(=O)(=O)N1C[C@H](O)COC[C@H]2O[C@H](CC(=O)N3CCCCC3)CC[C@@H]21 -0.576
CN(C)C(=O)c1ccc(-c2ccc(C3[C@@H]4CN(C(=O)Nc5ccccc5)C[C@H]3N4)cc2)cc1 (some centres not stated) 0.753
N#C[C@H]1[C@H](c2ccc(-c3ccccc3)cc2)[C@@H](CO)N1C(=O)Cc1ccccc1 1.03
O=C(c1cccc(F)c1)N1CCCCN2[C@H](CO)[C@@H](c3ccc(-c4cncnc4)cc3)[C@H]2C1 1.13
CCCC#Cc1ccc([C@H]2[C@H]3CN(C(=O)Nc4ccc(F)cc4)CC(=O)N3[C@H]2CO)cc1 3.77
COc1ccccc1NC(=O)N1CC(=O)N2[C@H](CO)[C@@H](c3ccc(C#Cc4ccc(F)cc4)cc3)[C@H]2C1 3.22
COCC(=O)N1[C@H](CO)[C@H](c2ccccc2-c2ccc(C)cc2)[C@@H]1C#N 0.234
CCC(=O)N(C)C[C@H]1[C@H](c2ccc(C3=CCCCC3)cc2)[C@@H](CO)N1C(C)=O 3.35
O=C1CNC[C@H]2[C@@H](c3ccc(C4=CCCC4)cc3)[C@@H](CO)N12 1.84
CCCNC(=O)N1CC(=O)N2[C@@H](CO)[C@H](c3ccc(-c4ccc(C)cc4)cc3)[C@@H]2C1 -1.44
COCCNC(=O)C[C@H]1CC[C@@H]2[C@H](COc3ccc(NC(=O)Nc4cccc(F)c4)cc3C(=O)N2C)O1 -0.769
N#C[C@@H]1[C@H](c2ccccc2-c2ccccc2F)[C@@H](CO)N1C(=O)c1ccccn1 -0.079
O=C(C1CCC1)N1CCCCN2[C@H](CO)[C@H](c3ccc(-c4ccncc4)cc3)[C@@H]2C1 -0.182
CN(C)CC(=O)N1CC2(C1)[C@H](c1ccccc1)[C@H](CO)N2C(=O)C1CC1 -1.06
C[C@@H]1CN([C@H](C)CO)C(=O)c2cc(NC(=O)NC3CCCCC3)ccc2O[C@@H]1CN(C)S(C)(=O)=O 0.86
CC(=O)N1[C@@H](CO)[C@@H](c2ccccc2)[C@@H]1CN(C)C(=O)CN1CCOCC1 0.517
C/C=C/c1ccc([C@@H]2[C@@H](CO)N3C(=O)CN(C(=O)Nc4cccc(OC)c4)C[C@@H]23)cc1 0.379
COCC(=O)N1CC(=O)N2[C@@H](CO)[C@@H](c3ccc(C#CC(C)C)cc3)[C@@H]2C1 1.03
Cc1cccc(-c2ccccc2[C@@H]2[C@H](C#N)N(c3ncc(-c4ccccc4)s3)[C@H]2CO)c1 4.05
O=C(c1ccncc1)N1CC(=O)N2[C@H](CO)[C@H](c3ccc(-c4ccccc4F)cc3)[C@@H]2C1 0.944
COCCN(C[C@H]1[C@H](c2ccccc2)[C@@H](CO)N1C(C)=O)C(=O)c1cccnc1 -0.97
OC[C@@H]1[C@H](c2ccc(Br)cc2)[C@@H]2CN(Cc3ccccn3)CCCCN12 0.871
N#C[C@H]1[C@H](c2ccccc2-c2ccc(F)cc2)[C@H](CO)N1C(=O)Cc1ccncc1 2.04
O=C(c1cccc(F)c1)N1CCCCN2[C@H](CO)[C@H](c3ccc(-c4ccncc4)cc3)[C@H]2C1 0.501
COc1ccc(NC(=O)N2CC(=O)N3[C@H](CO)[C@@H](c4ccc(-c5ccc(C)cc5)cc4)[C@H]3C2)cc1 -0.113
CCC(=O)N1CC[C@H]2[C@@H]1c1cc(-c3ccc(C#N)cc3)ccc1N(C)[C@H]2CO -0.903
CCCNC(=O)N1[C@H](C#N)[C@@H](c2ccccc2)[C@H]1CO 3.95
CC(C)C#Cc1ccc([C@H]2[C@@H](C#N)N(C(=O)CN(C)C)[C@H]2CO)cc1 0.732
O=C(c1cccc(F)c1)N1CCCCN2[C@@H](CO)[C@H](c3ccc(-c4cncnc4)cc3)[C@@H]2C1 1.94
CCCC#Cc1ccc([C@H]2[C@H](CO)N3CCCCN(S(=O)(=O)CC)C[C@@H]23)cc1 3.45
O=C(C[C@H]1CC[C@@H]2NC[C@H](O)COC[C@H]2O1)NCCN1CCCCC1 -0.195
Cc1ccc(-c2ccc([C@H]3[C@H](CO)N4C(=O)CN(S(=O)(=O)c5cccc(F)c5)C[C@@H]34)cc2)cc1 1.91
CC(=O)NC[C@H]1[C@H](c2ccccc2)[C@@H](CO)N1C(=O)Cc1cccnc1 5.37
CCCC#Cc1ccc([C@H]2[C@@H](CO)N(C(=O)C3CC3)[C@H]2C#N)cc1 0.0113
O=C(c1ccncc1)N1CC(=O)N2[C@H](CO)[C@@H](c3ccc(-c4cccnc4)cc3)[C@H]2C1 2.02
O=C(c1cccnc1)N1CC(=O)N2[C@H](C1)[C@H](c1ccc(-c3ccccc3F)cc1)[C@@H]2CO -1.28
CN(C)C(=O)c1cccc(-c2ccc([C@H]3[C@H]4CN(C(=O)Cc5ccccc5)CC(=O)N4[C@H]3CO)cc2)c1 1.91
N#C[C@@H]1[C@@H](c2ccc(-c3ccccc3)cc2)[C@@H](CO)N1C(=O)Cc1ccccc1 1.8
Cc1ccc(S(=O)(=O)Nc2ccc3c(c2)C(=O)N([C@H](C)CO)C[C@@H](C)[C@H](CN(C)S(=O)(=O)c2cccs2)OCCCC[C@@H](C)O3)cc1 -0.652
N#C[C@H]1[C@@H](c2ccccc2C2=CCCCC2)[C@H](CO)N1C(=O)c1ccccn1 0.206
CCC(=O)N1[C@@H](CO)[C@H](c2ccc(-c3cccc(F)c3)cc2)[C@@H]1CNC(C)=O 2.2
N#C[C@@H]1[C@@H](c2ccc(/C=C/c3ccccc3)cc2)[C@@H](CO)N1C(=O)C1CC1 -0.906
Cn1cnc(S(=O)(=O)N2CCCCN3[C@@H](CO)[C@@H](c4ccc(C#CC5CCCC5)cc4)[C@@H]3C2)c1 1.81
O=S(=O)(Cc1ccccc1)N1CCCCN2[C@@H](CO)[C@H](c3ccc(-c4ccccc4)cc3)[C@@H]2C1 2.58
